{"source": "PubChem BioAssay AID504707", "about": "(The Scripps Research Institute Molecular Screening Center, 2011)", "note": "The campaign covered roughly 340,000 compounds. About 280 (0.082%) were called active. The list comes from a sample in which actives are over-represented; it also holds similar structures and randomly drawn compounds. Values without a mark were called inactive.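 The calls were made as follows: active = percent activation above the mean of all tested compounds plus 3 SD (cut at about 19% in these data); inactive = the rest.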", "data": [{"target": "cAMP-dependent protein kinase type I-alpha regulatory subunit (Bos taurus) + cAMP-dependent protein kinase catalytic subunit beta (Mus musculus) (UniProt P00514+P68181)", "assay": "compounds dissociating PKAc from R1A subunit – biochemical, fluorescence polarization, Cy5-IP20, bovine R1A, mouse PKAc, primary screen (AID 504707);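 also: higher means more PKAc released from R1A so a rise in polarization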", "settings": "PKA-R1A dissociation, at 11.4 µM, hits give high values, scaled: DMSO 0%, 113 µM cGMP 100%", "values": [{"smiles": "C[C@@H]1CCCCO[C@H](CN(C)Cc2ccccc2)[C@@H](C)CN([C@H](C)CO)C(=O)c2cc(NS(=O)(=O)c3ccc(Cl)cc3)ccc2O1", "activation": "-4.59%"}, {"smiles": "O=C(Nc1ccc(Cl)cn1)c1ccccc1-c1ccccc1", "activation": "-2.35%"}, {"smiles": "Cc1ccc(C(=O)OCC(=O)N2CC(C)CC(C)C2)cc1S(=O)(=O)N1CCCCC1", "note": "(stereo not drawn)", "activation": "2.86%"}, {"smiles": "CC1=C(C(=O)Nc2cccc(C(=O)NCC(C)c3ccccc3)c2)SCCO1", "note": "(stereo not drawn)", "activation": "9.58%"}, {"smiles": "COc1ccc(NC(=O)N(C)C[C@@H]2OCc3cn(nn3)CCCC(=O)N([C@H](C)CO)C[C@H]2C)c(OC)c1", "activation": "1.93%"}, {"smiles": "Cc1ccc(-c2ccc(CN3C(C(C)C)C(=O)N(Cc4cn(CCC5OCCCO5)nn4)CCS3(=O)=O)cc2)cc1", "note": "(stereo not drawn)", "activation": "-3.03%"}, {"smiles": "O=[N+]([O-])c1ccc(C(S(=O)(=O)Cc2ccccc2)S(=O)(=O)Cc2ccccc2)cc1", "activation": "4.44%"}, {"smiles": "C[C@H]1CN([C@@H](C)CO)C(=O)CCCn2nncc2CO[C@@H]1CN(C)S(=O)(=O)c1cccc(C#N)c1", "activation": "-0.38%"}, {"smiles": "C#CCN(C[C@@H]1[C@@H](OC(=O)NC2CC2)[C@@H](OC(=O)NC2CC2)Cn2c(=O)ccc(=O)n21)S(=O)(=O)c1ccc(C)cc1", "activation": "-6.57%"}, {"smiles": "CC(C)CCNc1nc(N2CCCC2)c2c(c1C#N)CCN(C)C2", "activation": "6.18%"}, {"smiles": "COc1cccc(NC(=O)N(C)C[C@@H]2Oc3ncc(Br)cc3C(=O)N([C@@H](C)CO)C[C@H]2C)c1", "activation": "-5.28%"}, {"smiles": "Cc1ccc([C@H]2N[C@]3(CCCN(Cc4ccccc4)C3=O)[C@H]3C(=O)N(Cc4ccccc4)C(=O)[C@@H]23)cc1", "activation": "3.96%"}, {"smiles": "COc1ccc(S(=O)(=O)N2CCC(C(=O)NCCC(=O)Nc3ccccc3OC)CC2)cc1", "activation": "-8.6%"}, {"smiles": "CCN(c1ccc(NC(=O)COC(=O)CCc2nc3ccccc3n2-c2ccccc2)cc1)C(C)C", "activation": "-8.81%"}, {"smiles": "COc1ccc(NC(=O)c2ccc(C#CC(C)(C)O)cc2)cc1", "activation": "23.1% (active)"}, {"smiles": "C#Cc1cc(N2CCN(C(=O)c3ccoc3)CC2)n2nc(-c3cccc(Cl)c3)cc2n1", "activation": "-0.28%"}, {"smiles": "O=C1c2ccccc2-c2ccccc2NC1O", "note": "(stereo not drawn)", "activation": "10.3%"}, {"smiles": "CCOC(=O)c1cnn2c(SC)ncnc12", "activation": "1.57%"}, {"smiles": "CCN(CC)C(=O)C1=C(C)N(Cc2ccccc2)C(=O)C(CC(=O)NC(c2ccccc2)c2ccccc2)C1", "note": "(stereo not drawn)", "activation": "-7.55%"}, {"smiles": "COc1ccccc1N1CC(C(=O)Nc2nnc(SCC(=O)NCC3CCCO3)s2)CC1=O", "note": "(stereo not drawn)", "activation": "0.23%"}, {"smiles": "Cc1cc(C)c(C#N)c(SCC(=O)NN2CC(=O)N(c3ccccc3F)CC2=O)n1", "activation": "-8.96%"}, {"smiles": "O=C(Nc1cccc(C(=O)O)c1)/C(=C\\c1ccccc1)NC(=O)c1ccc(Br)o1", "activation": "3.24%"}, {"smiles": "COc1cccc(NC(=O)CN(C)C(=O)c2cc(Cl)nc3ccccc23)c1", "activation": "9.02%"}, {"smiles": "Cc1ccccc1N1CC(C(=O)Nc2nnc(SCCC3OCCO3)s2)CC1=O", "note": "(stereo not drawn)", "activation": "-0.56%"}, {"smiles": "CCCNC(=O)C1CC(=O)N(c2ccc(OCc3ccccc3)cc2)C1", "note": "(stereo not drawn)", "activation": "3.3%"}, {"smiles": "CC1(c2cccc(N)c2)OCCO1", "activation": "-5.54%"}, {"smiles": "CCN1CCN(CCNC(=O)c2ccc3c(c2)NC(=O)/C(=C\\c2cccc(Cl)c2)S3)CC1", "activation": "-8.75%"}, {"smiles": "CN1CCN(S(=O)(=O)c2cccc(C(=O)Nc3sccc3C#N)c2)CC1", "activation": "-12.1%"}, {"smiles": "O=C(CSc1ccc(Cl)cc1)NC1CC1", "activation": "-0.65%"}, {"smiles": "COc1ccc(C(=O)Nc2ccc(-n3nncc3C(C)(C)C)cc2)cc1", "activation": "-6.01%"}, {"smiles": "CC(=O)N1CCc2cc(S(=O)(=O)NC3CCCCC3)ccc21", "activation": "5.76%"}, {"smiles": "O=Cc1cn(CCOc2ccc(F)cc2)c2ccccc12", "activation": "1.87%"}, {"smiles": "N#Cc1ccccc1CN1C(=O)S/C(=C/c2cccn2-c2cccc(C(=O)O)c2)C1=O", "activation": "26.4% (active)"}, {"smiles": "Cc1ccc(CCNC(=O)c2ccc3nc4ccccc4c(=O)n3c2)cc1", "activation": "1.64%"}, {"smiles": "COCCNC(=O)CSc1nc(N)c(NC(=O)c2ccco2)c(=O)[nH]1", "activation": "5.93%"}, {"smiles": "C#CCN(C[C@H]1[C@H](OC(=O)NC2CCCC2)[C@H](OC(=O)NC2CCCC2)C[C@H]2C(=O)N(c3ccccc3)C(=O)[C@@H]12)S(=O)(=O)c1ccc(C)cc1", "activation": "7.98%"}, {"smiles": "CC(C)CC1C(=O)N(Cc2cn(CC3CCCCC3)nn2)CCS(=O)(=O)N1Cc1ccc(-c2ccc(Cl)cc2)cc1", "note": "(stereo not drawn)", "activation": "-4.01%"}, {"smiles": "COc1cccc(NC(=O)Nc2ccc(F)cc2)c1", "activation": "9.12%"}, {"smiles": "O=C(COC(=O)c1cccc(Cl)c1Cl)NC1CCCCCC1", "activation": "-4.58%"}, {"smiles": "CC(=O)Nc1ccc2c3c(ccc([N+](=O)[O-])c13)CC2", "activation": "1.42%"}, {"smiles": "CCc1nc2c(=O)[nH]cnc2o1", "activation": "12.2%"}, {"smiles": "COc1ccc(NC(=O)COC(=O)C2COc3ccccc3O2)cc1", "note": "(stereo not drawn)", "activation": "11.1%"}, {"smiles": "CSCCC1NC(=O)N(CC(=O)Nc2cccc(S(=O)(=O)N3CCCCCC3)c2)C1=O", "note": "(stereo not drawn)", "activation": "4.33%"}]}]}
